# Test results from PubChem BioAssay (Tox21).
# Records with an inconclusive call do not appear. Where a call stands in place of a potency, no number is given. A number with no mark means an inactive call. Calls of active or inactive are those of the source. Unless noted, calls come from the whole dose curve; as a rule, active = well fitted curve in the direction sought with a large enough effect in the repeat runs; inconclusive = weak or mixed curves; inactive = no such curve, though single readings can be large; an effect the other way counts as inactive or inconclusive.
# Experiments:
# [1] = qHTS assay to identify small molecule that activate the aryl hydrocarbon receptor (AhR) signaling pathway - cell viability counter screen (AID 743086);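 note: HepG2 liver cells carrying the AhR DRE luciferase reporter; series mostly up to about 70 µM; nearly all actives have a fitted effect of over 45% in size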
# Outline: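 Cytotoxicity counter screen: CellTiter-Fluor signal (30 min, 37 C) in 4000 HepG2 cells/well carrying the DRE-luciferase reporter, following 24 h compound exposure at 37 C.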
# [2] = target: Peroxisome proliferator-activated receptor gamma (Homo sapiens) (UniProt P37231); experiment: qHTS assay to identify small molecule agonists of the peroxisome proliferator-activated receptor gamma (PPARg) signaling pathway (AID 743094; active = well fitted activation curve with a large enough effect in the signal ratio in the repeat runs, not every such curve was filed as active; the % refers to the signal ratio; note: potency is the fitted concentration of half-maximal effect)
# Peroxisome proliferator-activated receptor gamma (Homo sapiens), sequence (P37231 whole entry, looked up): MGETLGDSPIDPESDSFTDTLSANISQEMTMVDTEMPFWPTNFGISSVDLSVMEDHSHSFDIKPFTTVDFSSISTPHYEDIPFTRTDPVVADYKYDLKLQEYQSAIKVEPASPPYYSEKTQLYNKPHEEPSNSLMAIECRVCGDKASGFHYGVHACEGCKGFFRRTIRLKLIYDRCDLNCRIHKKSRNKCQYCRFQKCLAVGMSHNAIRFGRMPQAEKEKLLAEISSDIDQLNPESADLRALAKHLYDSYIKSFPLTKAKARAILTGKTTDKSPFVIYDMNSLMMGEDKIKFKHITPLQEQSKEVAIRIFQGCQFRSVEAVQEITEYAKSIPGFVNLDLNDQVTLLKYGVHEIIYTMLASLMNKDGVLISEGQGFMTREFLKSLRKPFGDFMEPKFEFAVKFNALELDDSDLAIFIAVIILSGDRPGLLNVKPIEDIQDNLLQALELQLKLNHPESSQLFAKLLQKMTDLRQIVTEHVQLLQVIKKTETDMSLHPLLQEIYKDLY
# Outline: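 GeneBLAzer PPARg UAS-bla HEK293H cells carrying a stably integrated beta-lactamase reporter were pre-incubated 5 h at 37C, then exposed to compounds in DMSO for 17 h at 37C; LiveBLAzer B/G FRET substrate was added for 1 h at room temperature and fluorescence read.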
# [3] = qHTS assay for small molecule agonists of the antioxidant response element (ARE) signaling pathway - cell viability counter screen (AID 743203; calls by dose curve; note: nearly all actives have a fitted effect of over 55% in size)
# Outline: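 CellSensor ARE-bla HepG2 cells, 2,000 per well, rested 5 hrs at 37C/5% CO2, then exposed to compound in DMSO for 16 hrs; viability read as CellTiter-Glo luminescence after 30 min at room temperature, in the reporter wells.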
# [4] = qHTS assay for small molecule activators of the heat shock response signaling pathway - cell viability counter screen (AID 743209); note: nearly all actives have a fitted effect of over 50% in size
# Outline: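 CellSensor HSE-bla HeLa cells, plated overnight at 37 C/5% CO2, were exposed to compounds in DMSO for 5 h at 37 C. Viability was then read in the same wells by CellTiter-Glo luminescence after 30 min at room temperature.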
# [5] = qHTS assay to identify small molecule agonists of the peroxisome proliferator-activated receptor delta (PPARd) signaling pathway - cell viability counter screen (AID 743211); note: nearly all actives have a fitted effect of over 55% in size
# Outline: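 Luminescent ATP viability assay (CellTiter-Glo, 30 min RT) in UAS-bla HEK293H cells carrying the PPAR delta reporter construct, 3000 cells/well, after a 17 h compound treatment at 37 C.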
# [6] = qHTS assay to identify small molecule antagonists of the peroxisome proliferator-activated receptor delta (PPARd) signaling pathway - cell viability counter screen (AID 743213); note: nearly all actives have a fitted effect of over 50% in size
# Outline: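 Cytotoxicity counter screen: CellTiter-Glo luminescence read 30 min after addition, in the same wells as the reporter assay. There, PPARd UAS-bla HEK293H cells (3000/well) were treated 17 h at 37 C with compound and 300 nM L165041.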
# [7] = target: Bile acid receptor (Homo sapiens) (UniProt Q96RI1); experiment: qHTS assay to identify small molecule antagonists of the farnesoid-X-receptor (FXR) signaling pathway (AID 743217; active = well fitted inhibition curve with a large enough effect in the signal ratio in the repeat runs, not every such curve was filed as active; the % refers to the signal ratio)
# Bile acid receptor (Homo sapiens), sequence (Q96RI1 whole entry, looked up): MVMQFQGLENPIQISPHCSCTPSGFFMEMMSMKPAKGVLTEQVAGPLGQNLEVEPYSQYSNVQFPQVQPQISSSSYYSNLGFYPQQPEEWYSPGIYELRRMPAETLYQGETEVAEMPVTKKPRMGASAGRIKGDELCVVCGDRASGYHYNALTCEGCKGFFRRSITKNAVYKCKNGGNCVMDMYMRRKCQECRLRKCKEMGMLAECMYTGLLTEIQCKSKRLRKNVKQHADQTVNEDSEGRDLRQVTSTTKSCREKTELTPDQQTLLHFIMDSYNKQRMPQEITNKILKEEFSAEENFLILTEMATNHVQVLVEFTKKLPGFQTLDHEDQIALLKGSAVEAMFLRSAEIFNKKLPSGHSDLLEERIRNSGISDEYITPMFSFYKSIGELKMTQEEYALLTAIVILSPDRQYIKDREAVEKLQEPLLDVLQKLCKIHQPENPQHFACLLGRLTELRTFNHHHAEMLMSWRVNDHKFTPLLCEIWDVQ
# Outline: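 FXR-UAS-bla HEK 293T cells pre-incubated 5 h at 37 °C, then exposed to compounds with chenodeoxycholic acid (50 uM final) for 16 h at 37 °C. Beta-lactamase reporter read by LiveBLAzer B/G FRET substrate fluorescence after 2 h at room temperature.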
# [8] = qHTS assay to identify small molecule agonists of the farnesoid-X-receptor (FXR) signaling pathway - cell viability counter screen (AID 743218); note: nearly all actives have a fitted effect of over 45% in size
# Outline: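 FXR-UAS-bla HEK 293T cells, plated 5 h at 37 C, were exposed to compounds for 16 h at 37 C. CellTiter-Glo was then added to the same wells as the bla readout; luminescence read after 30 min at room temperature.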
# [9] = qHTS assay to identify small molecule antagonists of the farnesoid-X-receptor (FXR) signaling pathway - cell viability counter screen (AID 743221; active = well fitted cell-killing curve with a large enough effect in the repeat runs, not every such curve was filed as active; note: nearly all actives have a fitted effect of over 50% in size; note: potency is the fitted concentration of half-maximal effect)
# Outline: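 In GeneBLAzer FXR-UAS-bla HEK 293T cells stimulated with 50 uM chenodeoxycholic acid (final), compounds acted for 16 h at 37 C. Viability was assessed afterwards by CellTiter-Glo luminescence.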
# [10] = target: Vitamin D3 receptor (Homo sapiens) (UniProt P11473); experiment: qHTS assay to identify small molecule agonists of the vitamin D receptor (VDR) signaling pathway (AID 743222; calls by dose curve)
# Vitamin D3 receptor (Homo sapiens), sequence (P11473 whole entry, looked up): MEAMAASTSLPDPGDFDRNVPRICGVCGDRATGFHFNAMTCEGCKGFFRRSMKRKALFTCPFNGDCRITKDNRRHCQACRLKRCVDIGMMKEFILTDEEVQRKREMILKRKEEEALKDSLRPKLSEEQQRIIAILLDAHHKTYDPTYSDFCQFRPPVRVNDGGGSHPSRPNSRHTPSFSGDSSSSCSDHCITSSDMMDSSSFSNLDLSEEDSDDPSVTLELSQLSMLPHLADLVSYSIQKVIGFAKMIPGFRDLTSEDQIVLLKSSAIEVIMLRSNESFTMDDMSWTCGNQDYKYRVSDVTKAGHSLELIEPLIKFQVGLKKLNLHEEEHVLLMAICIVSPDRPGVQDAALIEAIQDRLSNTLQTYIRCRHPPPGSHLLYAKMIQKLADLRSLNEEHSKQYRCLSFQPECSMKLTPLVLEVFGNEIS
# Outline: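 VDR-bla cells were plated 4 h at 37C/5% CO2, then exposed to compounds in DMSO for 16 h. After LiveBLAzer B/G FRET substrate addition and 2 h at room temperature, beta-lactamase reporter fluorescence was read.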
# [11] = target: Vitamin D3 receptor (Homo sapiens) (UniProt P11473); experiment: qHTS assay to identify small molecule antagonists of the vitamin D receptor (VDR) signaling pathway (AID 743223; active = well fitted inhibition curve with a large enough effect in the signal ratio in the repeat runs, not every such curve was filed as active; the % refers to the signal ratio)
# Outline: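 Agonist 1alpha,25-dihydroxyvitamin D3 (3 nM in well) was added with each compound to VDR-bla cells preincubated 4 h. Cells stood 16 h at 37C, then FRET substrate 2 h at room temperature; fluorescence intensity recorded.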
# [12] = qHTS assay to identify small molecule agonists of the vitamin D receptor (VDR) signaling pathway - cell viability counter screen (AID 743224); note: series mostly up to about 63 µM; nearly all actives have a fitted effect of over 50% in size
# Outline: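 VDR-bla cells were preincubated 4 h at 37C/5% CO2, then exposed to compounds for 16 h. After the 2 h room-temperature bla FRET read, CellTiter-Glo was added to the same wells and luminescence read after 30 min.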
# [13] = qHTS assay for small molecule agonists of the antioxidant response element (ARE) signaling pathway (AID 743202; active = well fitted activation curve with a large enough effect in the signal ratio in the repeat runs, not every such curve was filed as active; the % refers to the signal ratio; note: potency is the fitted concentration of half-maximal effect)
# Outline: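 Quantitative high-throughput format in HepG2 cells bearing an integrated ARE-beta-lactamase reporter. Compound exposure lasted 16 h at 37 C, and fluorescence was read 2 h after adding LiveBLAzer B/G substrate at room temperature.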
# [14] = qHTS assay for small molecule activators of the heat shock response signaling pathway (AID 743210; active = well fitted activation curve with a large enough effect in the signal ratio in the repeat runs, with a control signal flat, not every such curve was filed as active; the % refers to the signal ratio;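 note: HeLa cells with beta-lactamase reporter driven by heat shock elements; series mostly up to about 63 µM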)
# Outline: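 HeLa HSE-bla cells, overnight plating; cpd in DMSO 5 h, 37 C; LiveBLAzer B/G FRET substrate 2.5 h RT; fluorescence intensity read.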
# [15] = target: Bile acid receptor (Homo sapiens) (UniProt Q96RI1); experiment: qHTS assay to identify small molecule agonists of the farnesoid-X-receptor (FXR) signaling pathway (AID 743220; active = well fitted activation curve with a large enough effect in the signal ratio in the repeat runs, not every such curve was filed as active; the % refers to the signal ratio)
# Outline: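 Beta-lactamase reporter under UAS control in GeneBLAzer FXR HEK 293T cells (5000/well) measured with LiveBLAzer FRET substrate after 2 h at room temperature. Compound exposure lasted 16 h at 37C.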
# [16] = qHTS assay to identify small molecule antagonists of the peroxisome proliferator-activated receptor gamma (PPARg) signaling pathway - cell viability counter screen (AID 743194); note: nearly all actives have a fitted effect of over 55% in size
# Outline: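 Viability was measured as CellTiter-Glo luminescence in GeneBLAzer PPARg UAS-bla HEK293H cells. These cells had been exposed 17 h at 37 C to compounds together with rosiglitazone at 50 nM final, with the beta-lactamase readout taken in the same wells.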
# [17] = target: Peroxisome proliferator-activated receptor delta (Homo sapiens) (UniProt Q03181); experiment: qHTS assay to identify small molecule agonists of the peroxisome proliferator-activated receptor delta (PPARd) signaling pathway (AID 743212; calls by dose curve; note: potency is the fitted concentration of half-maximal effect)
# Peroxisome proliferator-activated receptor delta (Homo sapiens), sequence (Q03181 whole entry, looked up): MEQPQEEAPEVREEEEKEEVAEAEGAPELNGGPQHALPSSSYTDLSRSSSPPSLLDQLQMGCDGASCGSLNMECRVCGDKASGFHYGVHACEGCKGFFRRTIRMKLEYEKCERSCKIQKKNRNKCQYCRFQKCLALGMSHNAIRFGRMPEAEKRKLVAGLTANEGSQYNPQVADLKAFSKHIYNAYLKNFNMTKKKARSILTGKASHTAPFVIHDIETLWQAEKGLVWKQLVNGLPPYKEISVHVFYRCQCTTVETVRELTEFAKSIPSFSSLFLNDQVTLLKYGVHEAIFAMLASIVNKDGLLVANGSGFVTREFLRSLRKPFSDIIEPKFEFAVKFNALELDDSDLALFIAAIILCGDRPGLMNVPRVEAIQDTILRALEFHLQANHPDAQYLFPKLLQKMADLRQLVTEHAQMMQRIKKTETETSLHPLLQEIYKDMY
# Outline: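 HEK293H PPARd-bla cells; 5 h preincubation 37 C/5% CO2; compound (DMSO) 37 C; LiveBLAzer B/G FRET substrate 2 h RT; fluorescence intensity.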
# [18] = target: Peroxisome proliferator-activated receptor delta (Homo sapiens) (UniProt Q03181); experiment: qHTS assay to identify small molecule antagonists of the peroxisome proliferator-activated receptor delta (PPARd) signaling pathway (AID 743215; active = well fitted inhibition curve with a large enough effect in the signal ratio in the repeat runs, not every such curve was filed as active; the % refers to the signal ratio;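 note: cells stimulated with agonist L165041 at 300 nM final during compound exposure; series mostly up to about 62 µM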)
# Outline: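 PPARd UAS-bla HEK293H cells were pre-incubated 5 h at 37 C, then given test compounds in DMSO plus agonist L165041 (300 nM final). After 17 h at 37 C, beta-lactamase FRET substrate was added; fluorescence read after 2 h at room temperature.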
smiles,measurement,setting,value
CCOC(=O)COC(=O)c1cc(Oc2ccc(C(F)(F)F)cc2Cl)ccc1[N+](=O)[O-],Potency,[1],inactive
same,Potency,[2],inactive
same,Potency,[3],inactive
same,Potency,[4],inactive
same,Potency,[5],inactive
same,Potency,[6],inactive
same,Potency,[7],inactive
same,Potency,[8],inactive
same,Potency,[9],inactive
same,Potency,[10],inactive
same,outcome,[11],inactive
same,Potency,[12],inactive
Cc1cccc(Nc2ccccc2)c1,Potency,[1],inactive
same,Potency,[13],inactive
same,Potency,[3],inactive
same,Potency,[4],inactive
same,Potency,[14],inactive
same,Potency,[5],inactive
same,Potency,[6],inactive
same,Potency,[7],inactive
same,Potency,[8],inactive
same,Potency,[15],inactive
same,Potency,[10],inactive
same,outcome,[11],inactive
same,Potency,[12],inactive
Brc1c2ccccc2c(Br)c2ccccc12,"viability change, negative = cytotoxic",[1],-2.96% [at 8.47 µM]
same,Potency,[2],1.98 µM (active)
same,"activity change, negative = cytotoxicity",[16],7.41% [at 5.95 µM]
same,"viability change, negative = cytotoxic",[3],3.8% [at 8.36 µM]
same,"activity change, negative = cytotoxicity",[4],2.9% [at 5.95 µM]
same,"activity change, negative = cytotoxicity",[5],11.2% [at 5.95 µM]
same,Potency,[17],1.98 µM (active)
same,"viability change, negative = cytotoxic",[6],-15% [at 6.26 µM]
same,"ratio activity, negative = inhibition",[18],-10.9% [at 6.26 µM]
same,"activity change, negative = inhibition",[7],14.8% [at 5.95 µM]
same,"activity change, negative = cytotoxicity",[9],-3.74% [at 5.95 µM]
same,"activity change, negative = cytotoxicity",[12],13.8% [at 5.95 µM]
CCNc1cc(O)ccc1C,Potency,[1],inactive
same,Potency,[16],inactive
same,Potency,[3],inactive
same,Potency,[4],inactive
same,Potency,[14],inactive
same,Potency,[5],inactive
same,Potency,[17],inactive
same,Potency,[18],inactive
same,Potency,[7],inactive
same,Potency,[8],inactive
same,Potency,[15],inactive
same,Potency,[9],inactive
same,Potency,[12],inactive
CC1=CC[C@H](C(C)C)C=C1,Potency,[1],inactive
same,Potency,[2],inactive
same,Potency,[13],54.5 µM (active)
same,Potency,[3],inactive
same,Potency,[4],inactive
same,Potency,[14],inactive
same,Potency,[6],inactive
same,Potency,[8],inactive
same,Potency,[9],49 µM (active)
same,Potency,[12],inactive
CC1=CCCC(C)(C)C12CCC(C)O2 (stereo not drawn),Potency,[1],inactive
same,Potency,[16],inactive
same,Potency,[3],inactive
same,Potency,[4],inactive
same,Potency,[14],inactive
same,Potency,[5],inactive
same,Potency,[7],inactive
same,Potency,[15],inactive
same,Potency,[12],inactive
CCCCCCc1ccc(-c2ccc(C#N)cc2)cc1,Potency,[1],inactive
same,Potency,[13],inactive
same,Potency,[3],inactive
same,Potency,[4],inactive
same,Potency,[14],inactive
same,Potency,[5],inactive
same,Potency,[17],inactive
same,Potency,[6],inactive
same,Potency,[18],inactive
same,Potency,[7],inactive
same,Potency,[15],inactive
same,Potency,[9],inactive
same,Potency,[12],inactive
Brc1c2ccccc2cc2ccccc12,Potency,[1],inactive
same,Potency,[2],49.5 µM (active)
same,Potency,[16],inactive
same,Potency,[4],inactive
same,Potency,[5],inactive
same,Potency,[6],inactive
same,Potency,[8],inactive
same,Potency,[9],inactive
same,outcome,[11],inactive
same,Potency,[12],inactive
CCC(C)O (stereo not drawn),Potency,[1],inactive
same,Potency,[16],inactive
same,Potency,[13],inactive
same,Potency,[3],inactive
same,Potency,[4],inactive
same,Potency,[14],inactive
same,Potency,[5],inactive
same,Potency,[6],inactive
same,Potency,[7],inactive
same,Potency,[15],inactive
same,Potency,[9],inactive
same,Potency,[10],inactive
same,Potency,[12],inactive
CCC(C)c1cc(C(C)(C)C)c(O)c(C(C)(C)C)c1 (stereo not drawn),Potency,[1],inactive
same,Potency,[16],inactive
same,Potency,[3],inactive
same,Potency,[6],inactive
same,Potency,[18],inactive
same,Potency,[9],inactive
same,Potency,[10],inactive
same,Potency,[12],inactive
